Compound activity as filed in PubChem.
TcdB GH inh – blocks C. difficile toxin B glycohydrolase activity | P18177 | TcdB glycohydrolase enzymatic assay, plate reader | 0.24% of 350,000 active | inhibition, % at 9.99 µM; in the data active = inhibition above about 10%
Target sequence (P18177 whole entry, looked up): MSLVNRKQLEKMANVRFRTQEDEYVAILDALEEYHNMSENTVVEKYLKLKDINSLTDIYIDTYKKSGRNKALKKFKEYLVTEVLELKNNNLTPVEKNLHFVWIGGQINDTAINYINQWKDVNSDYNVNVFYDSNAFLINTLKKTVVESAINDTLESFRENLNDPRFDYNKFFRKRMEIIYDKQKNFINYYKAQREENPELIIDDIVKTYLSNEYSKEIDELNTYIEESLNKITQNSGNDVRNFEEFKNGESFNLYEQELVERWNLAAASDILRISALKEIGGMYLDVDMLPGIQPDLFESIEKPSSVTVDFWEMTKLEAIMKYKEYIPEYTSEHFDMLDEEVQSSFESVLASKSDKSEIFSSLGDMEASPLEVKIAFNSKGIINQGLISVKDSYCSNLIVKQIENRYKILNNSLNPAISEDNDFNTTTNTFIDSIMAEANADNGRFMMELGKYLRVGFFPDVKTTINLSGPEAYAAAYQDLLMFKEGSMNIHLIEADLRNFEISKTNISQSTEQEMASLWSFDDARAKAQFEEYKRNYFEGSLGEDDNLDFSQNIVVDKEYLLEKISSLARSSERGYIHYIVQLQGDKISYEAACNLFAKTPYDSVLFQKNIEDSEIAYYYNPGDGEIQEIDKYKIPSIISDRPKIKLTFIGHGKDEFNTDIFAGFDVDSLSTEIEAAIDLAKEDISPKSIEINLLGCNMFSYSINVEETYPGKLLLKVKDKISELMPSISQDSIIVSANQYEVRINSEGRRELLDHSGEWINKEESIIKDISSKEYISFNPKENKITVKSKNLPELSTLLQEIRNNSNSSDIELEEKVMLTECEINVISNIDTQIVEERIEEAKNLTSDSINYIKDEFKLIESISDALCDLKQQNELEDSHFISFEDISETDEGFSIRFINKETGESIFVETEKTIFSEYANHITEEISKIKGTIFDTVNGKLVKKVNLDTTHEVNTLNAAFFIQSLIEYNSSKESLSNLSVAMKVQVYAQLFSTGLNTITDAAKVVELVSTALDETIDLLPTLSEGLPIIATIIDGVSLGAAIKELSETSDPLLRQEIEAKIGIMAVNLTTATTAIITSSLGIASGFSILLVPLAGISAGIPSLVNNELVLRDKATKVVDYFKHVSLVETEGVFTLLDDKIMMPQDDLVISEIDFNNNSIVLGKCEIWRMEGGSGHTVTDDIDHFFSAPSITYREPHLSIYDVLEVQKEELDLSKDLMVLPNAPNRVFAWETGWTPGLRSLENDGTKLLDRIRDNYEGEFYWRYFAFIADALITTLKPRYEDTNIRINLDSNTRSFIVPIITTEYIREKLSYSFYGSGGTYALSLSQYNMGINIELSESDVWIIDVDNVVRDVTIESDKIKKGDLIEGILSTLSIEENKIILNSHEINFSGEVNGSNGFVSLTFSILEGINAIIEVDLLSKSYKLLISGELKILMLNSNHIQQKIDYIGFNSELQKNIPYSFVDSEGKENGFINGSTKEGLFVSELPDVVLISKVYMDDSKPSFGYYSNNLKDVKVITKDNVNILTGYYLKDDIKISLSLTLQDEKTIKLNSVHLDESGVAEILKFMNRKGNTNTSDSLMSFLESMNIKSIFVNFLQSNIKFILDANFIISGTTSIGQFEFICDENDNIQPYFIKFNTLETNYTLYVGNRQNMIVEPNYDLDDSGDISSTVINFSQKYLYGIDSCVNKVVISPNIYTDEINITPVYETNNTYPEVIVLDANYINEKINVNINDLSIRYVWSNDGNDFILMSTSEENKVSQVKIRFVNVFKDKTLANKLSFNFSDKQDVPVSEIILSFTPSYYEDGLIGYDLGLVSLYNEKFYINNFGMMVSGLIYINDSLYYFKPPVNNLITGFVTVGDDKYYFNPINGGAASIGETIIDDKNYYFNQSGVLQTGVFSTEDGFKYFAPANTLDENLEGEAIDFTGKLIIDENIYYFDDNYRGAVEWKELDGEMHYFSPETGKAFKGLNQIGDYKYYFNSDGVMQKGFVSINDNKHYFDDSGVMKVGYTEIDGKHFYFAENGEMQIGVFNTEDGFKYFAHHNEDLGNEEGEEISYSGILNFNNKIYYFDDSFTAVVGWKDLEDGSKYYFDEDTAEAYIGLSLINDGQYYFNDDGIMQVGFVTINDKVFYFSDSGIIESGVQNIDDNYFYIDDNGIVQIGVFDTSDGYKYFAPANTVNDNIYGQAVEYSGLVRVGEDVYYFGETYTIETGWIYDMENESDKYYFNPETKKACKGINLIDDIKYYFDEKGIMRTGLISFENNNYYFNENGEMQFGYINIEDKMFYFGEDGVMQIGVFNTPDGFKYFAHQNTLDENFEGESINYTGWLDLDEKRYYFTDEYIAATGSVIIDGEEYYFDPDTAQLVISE
DUSP3 inh – blocks human VHR1 dual specificity phosphatase. inhibition, % at 13.3 µM. recombinant VHR phosphatase, pNPP absorbance. 0.52% of 290,000 active. P51452; in the data active = inhibition above about 50%
PrPC TRFRET – reduces human prion protein on the cell surface. P04156. cell surface PrPC, TR-FRET read-out. inhibition, % at 13.8 µM. 0.43% of 370,000 active. AID 720596; in the data active = inhibition above about 24%
Large screens that a line does not name were inactive; ! = not confirmed by another sample. In the library only some 0.82% were active in any assay of this set; here they are far more common.

CCc1ccccc1NC(=S)N(Cc1ccc(C(=O)O)cc1)Cc1ccc(OC)c(OC)c1	TcdB GH inh 13
COc1ccc(/C=C(/NC(=O)c2ccccc2)C(=O)NCCCn2ccnc2)cc1OC	none
CNc1ccccc1C(C)(C)c1cn(-c2ccc([N+](=O)[O-])cc2)nn1	DUSP3 inh 52.9
O=C(Nc1nccs1)c1c(O)c2cccc3c2n(c1=O)CCC3	DUSP3 inh 56 (no result: TcdB GH inh)
CC(=O)N(C)C[C@@H]1Oc2ncc(C#Cc3ccccn3)cc2C(=O)N([C@@H](C)CO)C[C@H]1C	none (no result: DUSP3 inh, PrPC TRFRET)
CC(C)CC#Cc1ccc([C@@H]2[C@H](CO)N3C(=O)CN(C(=O)c4ccccn4)C[C@@H]23)cc1	none (no result: DUSP3 inh, PrPC TRFRET)
Cc1ccc(-c2ccc3c(c2)O[C@H](CN(C)C(=O)Nc2ccc(C(F)(F)F)cc2)[C@H](C)CN([C@@H](C)CO)S3(=O)=O)cc1	none (no result: DUSP3 inh, PrPC TRFRET)
C[C@H](CO)N1C[C@H](C)[C@H](CN(C)C(=O)CN(C)C)Oc2cc(C3=CCCCC3)ccc2S1(=O)=O	none (no result: DUSP3 inh, PrPC TRFRET)
C[C@H](CO)N1C[C@H](C)[C@@H](CN(C)C(=O)Nc2ccc(C(F)(F)F)cc2)Oc2ccc(NC(=O)C3CCCCC3)cc2C1=O	TcdB GH inh 14! (no result: DUSP3 inh)
O=C(Cn1c(=O)oc2ccccc21)N1CCCCC1	none (no result: TcdB GH inh)
COc1ccc(C(=O)Nc2cc(OC)c(Cl)cc2Cl)cc1	none
CN1C(=O)c2cc(NC(=O)c3cccc(F)c3)ccc2OC[C@H]2O[C@@H](CC(=O)NCC3CCCCC3)CC[C@@H]21	none (no result: DUSP3 inh, PrPC TRFRET)
CCc1nccn1CCC(=O)N1CCCC(Nc2ccc(C(C)C)cc2)C1 (configuration not stated)	none
COc1ccc(C(=O)Nc2ncccc2C)cc1S(=O)(=O)N1CCCc2ccccc21	none (no result: DUSP3 inh)
CC[n+]1ccccc1/C=C/c1ccc(N(C)C)cc1	none
Cc1ccc(CN(C)C[C@@H]2OCc3cnnn3CCCC(=O)N([C@H](C)CO)C[C@@H]2C)cc1	none (no result: DUSP3 inh, PrPC TRFRET)
C[C@@H]1CN([C@@H](C)CO)C(=O)c2cc(NC(=O)CCN3CCOCC3)ccc2O[C@H]1CN(C)Cc1ccc(Oc2ccccc2)cc1	none (no result: DUSP3 inh, PrPC TRFRET)
CC(Oc1ccc(Cl)cc1Cl)C(=O)Nc1ccc(O)cc1 (configuration not stated)	TcdB GH inh 14
CCN1C(=O)CC(N2CCN(c3ccc(Cl)cc3)CC2)C1=O (configuration not stated)	none (no result: TcdB GH inh)
Oc1ccc(NC(=S)Nc2ccc(O)cc2)cc1	none
C[C@H](CO)N1C[C@H](C)[C@@H](CN(C)C(=O)c2ccc(F)cc2)Oc2ncc(-c3ccncc3)cc2C1=O	none (no result: DUSP3 inh, PrPC TRFRET)
COc1ccc(C(O)(C(C)C)C(CN2CCOCC2)c2ccccc2)cc1 (configuration not stated)	TcdB GH inh 21
O=C1C=CC2(O[C@H](c3ccccc3)[C@@H](c3ccccc3)O2)[C@H](Sc2ccccc2O)C1	PrPC TRFRET 89.3 (no result: DUSP3 inh)
CO[C@@H]1CN(C)C(=O)c2ccc(NC(=O)C3CC3)cc2OC[C@@H](C)N(CCc2ccccc2)C[C@H]1C	none (no result: DUSP3 inh, PrPC TRFRET)
CCN1CCN(S(=O)(=O)c2ccc3[nH]c(=O)oc3c2)CC1	TcdB GH inh 19.3
CCCCc1ccc(N2C(=O)[C@@H]3C(CC(N)=O)NC4(C(=O)Nc5ccc(F)cc54)[C@@H]3C2=O)cc1 (some centres not stated)	DUSP3 inh 51 (no result: TcdB GH inh)
CSc1nc2sc3c(c2c(=O)n1C)CCC3	none
Cc1cccc(NC(=O)CCNS(=O)(=O)c2cccc3nonc23)c1	none
Cn1nnc2cc(C(=O)N3CCN(c4ccccn4)CC3)ccc21	DUSP3 inh 53
Cc1cc(N2CCC(C(=O)NC3CC3)CC2)nc(-c2ccccc2)n1	none (no result: TcdB GH inh)
CCOc1ccc(CNC(=O)CCCn2ccc3cc(S(=O)(=O)N4CCCC4)ccc32)cc1	none
O=C(C[C@@H]1CC[C@H](NC(=O)c2ccccc2)[C@H](CO)O1)NCCc1ccncc1	none (no result: DUSP3 inh, PrPC TRFRET)
Cc1ccc(OCc2n[nH]c(=S)n2-c2ccc(Cl)cc2)cc1	none
O=C(C[C@@H]1CC[C@H]2[C@@H](COC[C@H](O)CN2S(=O)(=O)c2ccc(F)cc2)O1)N[C@@H]1CCN(Cc2ccccc2)C1	none (no result: DUSP3 inh, PrPC TRFRET)
O=C(N/N=C1/CC2C=CCC12)c1ccc(Br)o1 (configuration not stated)	none
O=C(Nc1cccc(NC(=O)c2ccco2)c1)c1ccccc1	DUSP3 inh 58
O=S(=O)(c1ccccc1)N1CCN(Cc2nnc(-c3ccccc3)o2)CC1	TcdB GH inh 10 (no result: DUSP3 inh)
O=C(C[C@H]1C[C@@H]2c3cc(NC(=O)NC4CCCC4)ccc3O[C@@H]2[C@H](CO)O1)NCc1cccnc1	none (no result: DUSP3 inh, PrPC TRFRET)
CO[C@@H]1CN(C)C(=O)c2cc(NS(C)(=O)=O)ccc2OC[C@H](C)N(C(=O)CN(C)C)C[C@@H]1C	none (no result: DUSP3 inh, PrPC TRFRET)
CC(C)C(=O)NNC(=O)CSc1nc(C2CCCCC2)nc2ccccc12	none (no result: TcdB GH inh)
CCCNC(=O)N1CC2(CN(C(=O)C3CC3)C2)c2c([nH]c3cc(OC)ccc23)[C@@H]1CO	none (no result: DUSP3 inh, PrPC TRFRET)
O=C(NC1CCCCC1)N[C@H]1CC[C@H](CC(=O)N2CCOCC2)O[C@@H]1CO	none (no result: DUSP3 inh, PrPC TRFRET)
CCN(CC(=O)Nc1ccc(NC(C)=O)cc1)C(=O)/C=C/c1ccccc1	none (no result: DUSP3 inh)
C[C@H](CO)N1C[C@H](C)[C@@H](CN(C)Cc2ccncc2)Oc2ccc(NC(=O)Cn3cnnn3)cc2CC1=O	none (no result: DUSP3 inh, PrPC TRFRET)
CCOC(=O)c1cccc(NC(=O)CCNS(=O)(=O)c2cccc3nonc23)c1	TcdB GH inh 16
Cc1oc(-c2ccc(Cl)cc2)nc1CN1CCCC(C(=O)N2CCN(C(=O)c3ccco3)CC2)C1 (configuration not stated)	DUSP3 inh 52
Cc1cccc(NS(=O)(=O)c2cccc3nsnc23)c1	none (no result: TcdB GH inh)
Cc1ccc(NC(=O)c2cc3c(s2)CCCC3)cc1S(=O)(=O)Nc1ccccc1Cl	none (no result: TcdB GH inh)
NS(=O)(=O)c1ccc(CCNC(=O)c2ccc(CS(=O)(=O)c3ccc(Br)cc3)o2)cc1	TcdB GH inh 12
COc1ccc(NC(=O)C(Cl)=C(Cl)Cl)cn1	none
CC(=O)Nc1ccc(NS(=O)(=O)c2cccc3nonc23)cc1	DUSP3 inh 58
O=C(C[C@H]1CC[C@@H]2[C@H](COC[C@@H](O)CN2Cc2cccc(-c3ccncc3)c2)O1)N1CCCCC1	none (no result: DUSP3 inh, PrPC TRFRET)
C[C@H](CO)N1C[C@H](C)[C@@H](CN(C)C(=O)Nc2ccc(C(F)(F)F)cc2)Oc2c(NS(=O)(=O)c3cn(C)cn3)cccc2C1=O	TcdB GH inh 13! (no result: DUSP3 inh)
Cn1nnc2cc(NC(=O)N3CCN(c4ccccn4)CC3)ccc21	none
CCC(=O)N1CC2(C1)[C@H](c1ccccc1)[C@@H](CO)N2C(=O)c1ccncc1	none (no result: DUSP3 inh, PrPC TRFRET)
CCCCn1c(N)c(N(CCC(C)C)C(=O)c2ccccc2C)c(=O)[nH]c1=O	none
OCCCNc1cc(-c2ccnc(Nc3cccc(Cl)c3)n2)ccn1	PrPC TRFRET 42
CC1(C(=O)Nc2nnc(C(C)(C)C)s2)Cc2ccccc2C(=O)O1 (configuration not stated)	DUSP3 inh 52.7 (no result: TcdB GH inh)
CN(C)C(=O)CSc1nc(-c2ccccc2)c(-c2ccccc2)o1	DUSP3 inh 51
COc1ncccc1-c1cnc2cccnn12	none (no result: DUSP3 inh)
CO[C@@H]1CN(C)C(=O)c2ccc(NC(=O)NC(C)C)cc2OC[C@@H](C)N(Cc2ccccn2)C[C@H]1C	none (no result: DUSP3 inh, PrPC TRFRET)
